Drawing on PubChem BioAssay (NCI), this text covers growth for 15 compounds.

Molecules are shown by their SMILES. Compounds without any hit were thinned out: in the full panel of roughly 83,000, 20% have a hit.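 In brief: 96-well plates, 48 h treatment, single concentration, percent growth endpoint.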 Unmarked numbers belong to inactive results. The source made the active and inactive calls. The calls were made as follows: active = growth percent below 10; inactive = the rest.

Holding throughout (test): NCI-60 one-dose screen, 48 h (100 = growth as untreated, 0 = no growth, -100 = all killed)
Common to all, as to settings: 10 µM unless noted

The test system of test [1] is HCT-15 colon.
The test system of test [2] is HT29 colon.
For test [3], the system named is SNB-75 CNS.
Test [4] deals with SNB-19 CNS.
Test [5] relates to U251 CNS.
In test [6] the test system is PC-3 prostate.
Test [7] relates to SK-MEL-5 melanoma.
Test [8] relates to UACC-62 melanoma.
For test [9], the system named is LOX IMVI melanoma.
Test [10] relates to SK-MEL-28 melanoma.
The test system of test [11] is SK-MEL-2 melanoma.
Test [12] has as its system EKVX NSCLC.
Test [13] concerns SN12C renal.
The test system of test [14] is UO-31 renal.
Test [15] relates to TK-10 renal.
For test [16], the system named is ACHN renal.
For test [17], the system named is CAKI-1 renal.
Test [18] deals with A498 renal.
Test [19] has as its system CCRF-CEM leukemia.
For test [20], the system named is MOLT-4 leukemia.

For the compound `CCCCC[C@H](O)C/C=C1/C(=O)C=C[C@@H]1C/C=C\CCCC(=O)O`, the growth is 69.5% in [1]; 59.8% in [2]; 79.1% in [3]; 83.4% in test [4]; 43.8% in test [5]; 78.4% in test [6]. The growth in test [7] was 82.8%; in [8] it was 60.9%; in test [9], 6.2% (active); in [10], 66.4%; in test [11] it was 79.6%; in test [12], 100%. Besides, the growth was 52.3% in [13]; 81.9% in [14]; 111% in test [15]; 83.2% in test [16]; 80.7% in test [17]; 109% in [18]. Further, the results for the growth in [19] and in test [20] were 14.9% and 43.2%, respectively.

As for `CCN(CC)Cc1cc(Nc2c3ccc(Cl)cc3nc3ccc(OC)cc23)ccc1O`, the growth in [1] is 34.1%; in [2], 11.8%; in test [3] it was 103%; in test [4], 57.2%; in test [5], 57%; in test [6], 78%. Further, the growth was 85.5% in test [7]; 103% in [8]; 24.9% in [9]; -5.73% (active) in test [10]; 101% in test [11]; 76.2% in test [12]. In addition, the growth in test [13] was 56.6%; in test [14], 34.2%; in [15], 96.6%; in test [16] it was 59.7%; in [17] it was 69.8%; in [18], 77.2%. For the same compound, the growth in test [19] is 60.4%; in test [20], 22.6%.

`O=C1CSC(c2c(Cl)cccc2Cl)N1c1nc(Cl)cc(=O)[nH]1` (centres undefined): the growth in [1] was 123%; in test [2], 111%; in test [3] it was 113%; in test [4] it was 103%; in [5] it was 112%; in test [6], 73.1%. In addition, the growth was 97% in [7]; 102% in [8]; 104% in test [9]; 115% in [10]; 78.3% in [11]; 119% in test [12]. Further, the growth is 108% in test [13]; 79.8% in test [14]; 161% in test [15]; 111% in test [16]; 117% in test [17]; 121% in [18]. Besides, the growth in test [19] was 67.3%; in test [20] it was 171%.

On to `O=C(Cc1ccc(F)c(Cl)c1)Nc1cc(C2(C(F)(F)F)CC2)nn1Cc1ccccc1`, for which the growth was 93.9% in test [1]; 18% in test [2]; -21.6% (active) in [3]; 9.43% (active) in [4]; 24.3% in [5]; 86.8% in test [6]. The growth is 83.6% in test [7]; 65.9% in test [8]; 86.3% in test [9]; 98% in [10]; 18.9% in test [11]; 68.1% in test [12]. Moreover, the growth was 49.3% in [13]; 42.4% in test [14]; 81% in test [15]; 35.9% in test [16]; 10.1% in test [17]; -2.62% (active) in test [18]. The growth is 15% in test [19] and 93% in test [20].

For `Cc1ccc(C(=O)N/N=C/c2cccc([N+](=O)[O-])c2)cn1`, the growth was 109% in [1]; 114% in test [2]; 94.2% in test [3]; 98.5% in [4]; 107% in test [5]; 95.4% in [6]. Besides, the growth in [7] was 98.9%; in test [8], 98.1%; in test [9] it was 105%; in test [10] it was 103%; in [11], 111%; in test [12], 104%. Moreover, the growth in [13] was 105%; in test [14], 76.6%; in [15] it was 118%; in test [16], 107%; in test [17] it was 87.1%; in test [18] it was 84.9%. Moreover, the growth was 96.7% in test [19] and 92.1% in [20].

In the case of `Cc1c(C(=O)N[C@@H](Cc2ccccc2)C(=O)C(=O)NCc2ccc(F)cc2)[nH]c2ccccc2c1=O`, the growth is 96.2% in test [1]; 101% in test [2]; 88.5% in [3]; 96.9% in test [4]; 101% in test [5]; 86.5% in [6]. The growth in test [7] is 98.7%; in [8] it was 91.7%; in test [9], 99.9%; in test [10], 100%; in [11] it was 108%; in test [12], 85.3%. The growth was 78.9% in test [13]; 106% in [14]; 107% in test [15]; 97.8% in test [16]; 96.9% in test [17]; 75.8% in test [18]. Also, the growth is 103% in test [19] and 87.5% in test [20].

Take `CNc1ccc(Nc2cccc(C)c2)c2c1C(=O)c1ccccc1C2=O`: the growth in test [1] was 85.1%; in [2], 96.6%; in test [3] it was 96.3%; in test [4], 99.6%; in test [5], 95.4%; in test [6], 95%. Besides, the growth in test [7] is 91%; in test [8] it was 64.9%; in [9] it was 81.5%; in test [10] it was 114%; in test [11], 60%; in [12], 164%. Also, the growth is 80.4% in test [13]; 58.3% in test [14]; 100% in test [15]; 78.1% in test [16]; 131% in test [17]; 89.2% in test [18]. The growth in test [19] is 102%; in [20], 85.1%.

With `CCOc1ccc2nc(SCc3nc4n(n3)S(=O)(=O)c3ccccc3N4C)sc2c1`, the growth in test [1] was 26.9%; in test [2], 62.3%; in test [3], -15% (active); in test [4], 30.6%; in [5] it was 16.3%; in [6] it was 19.5%. For the same compound, the growth is -23.9% (active) in test [7]; 25.9% in test [8]; 19.8% in test [9]; 45.7% in test [10]; 17.9% in test [11]; 14% in [12]. For the same compound, the growth is 22.2% in [13]; -46.3% (active) in test [14]; -8.01% (active) in test [15]; 4.84% (active) in [16]; -39.5% (active) in [17]; -25.8% (active) in test [18]. Also, the growth in [20] is 4.81% (active).

`COc1ccc(C2CC(c3ccc(Nc4nc(Nc5ccc(F)cc5)nc(Nc5ccc(Cl)cc5)n4)cc3)=NN2C(C)=O)cc1` (centres undefined): the growth in test [1] is 93.6%; in test [2] it was 108%; in test [3] it was 85.5%; in [4], 79.3%; in test [5], 86.7%; in test [6], 85.2%. Also, the growth in test [7] was 92%; in [8], 90.6%; in test [9], 105%; in test [10], 114%; in test [11], 96.1%; in [12], 109%. Besides, the growth in [13] is 103%; in test [14], -65.4% (active); in test [15], 103%; in [16], 91.7%; in test [17] it was 108%; in test [18], 129%. For the same compound, the growth is 124% in [19] and 93% in test [20].

Consider `O=C1c2cccc3cccc(c23)C(=O)N1N1C(=O)c2cccc3c(NC4CCCCC4)ccc(c23)C1=O`, for which the growth in test [1] is 96.6%; in [2], 95.9%; in test [3], 87.5%; in test [4], 89.1%; in test [5], 99.7%; in test [6] it was 83.6%. Further, the growth in test [7] was 96.7%; in test [8] it was 83.5%; in test [9], 92.1%; in test [10] it was 100%; in test [11], 105%; in test [12] it was 89.3%. Besides, the growth in test [13] is 91.7%; in [14], 66.3%; in test [15] it was 126%; in test [16], 92.2%; in test [17], 79.9%; in test [18], 95.5%. The growth in [19] is 89.1%; in [20] it was 89.6%.

With `O=c1c2cc(F)ccc2sc2c(NCCCNCCO)nc3ccc(F)cc3c12`, the growth was 47.9% in test [1]; -0.699% (active) in test [2]; 54.2% in [3]; 72.6% in [4]; 38.4% in test [5]; 50.6% in test [6]. For the same compound, the growth in test [7] was 80.7%; in test [8], 88.6%; in [9], -76.7% (active); in [10], 94%; in [11], 97.3%; in test [12], 75.4%. Moreover, the growth in test [13] was 66.1%; in test [14], 31.1%; in [15], 67.5%; in test [16], 46.9%; in test [17] it was 27.1%; in test [18] it was 26.9%. The growth in [19] is 15.1%; in test [20], 18.8%.

With `O=C1/C(=C/c2ccc(F)cc2)Sc2c(Br)cccc21`, the growth in test [1] was 75.8%; in test [2] it was 100%; in [3] it was 87.7%; in [4], 95.6%; in [5], 70.4%; in test [6], 70.4%. Besides, the growth was 88.1% in test [7]; 55.7% in test [8]; 82% in test [9]; 110% in test [10]; 63.5% in [11]; 87.9% in test [12]. Also, the growth in test [13] was 62.7%; in [14] it was 42%; in [15], 111%; in test [16], 76.5%; in test [17], 81.5%; in [18], 92.9%. For the same compound, the growth in test [19] is 86.2%; in test [20], 81.5%.

For the compound `CN1CCN(c2ccc(-c3ccc4ncc(C#N)c(Nc5ccc(F)c(Cl)c5)c4c3)cc2)CC1`, the growth in test [1] is -12.9% (active); in test [2], 18.2%; in test [3], 75.5%; in [4], 72.7%; in test [5], 50%; in test [6], 45.8%. For the same compound, the growth in [7] was 58.1%; in test [8] it was 69.7%; in test [9], 43%; in test [10], -43.1% (active); in test [11], 48.3%; in test [12] it was 54.4%. Moreover, the growth was 59.9% in test [13]; 30.4% in test [14]; 36.3% in [15]; 18.9% in test [16]; 33.8% in test [17]; -7.38% (active) in test [18]. The growth in test [19] was 13.1%; in test [20], 35.7%.

Consider `O=C1/C(=C/c2ccccc2[N+](=O)[O-])Oc2ccc(O)c(O)c21`, for which the growth is 18.6% in test [1]; 32.3% in [2]; 65.9% in [3]; 70.3% in test [4]; 54.1% in test [5]; 44.5% in test [6]. In addition, the growth was 62% in test [7]; -41.1% (active) in [8]; 14.3% in test [9]; 22.5% in [10]; 43.1% in test [11]; 63.9% in test [12]. Moreover, the growth in test [13] is 31.1%; in test [14] it was 28.7%; in [15], 80.4%; in [16], 17.7%; in test [17] it was 15.1%; in test [18] it was 65.7%. The results for the growth in test [19] and in test [20] were 8.79% (active) and 18.1%, respectively.

With `C=C1C(=O)O[C@H]2[C@H]1CC/C(COC(=O)C(C)c1ccc(CC(C)C)cc1)=C\CC[C@@]1(C)O[C@@H]21` (some centres undefined), the growth in test [1] was -56.1% (active); in [2], -54.1% (active); in test [3], 56.6%; in test [4] it was 64.1%; in [5], 1.42% (active); in [6], 16.4%. The growth was 7.78% (active) in test [7]; 6.52% (active) in test [8]; -89.1% (active) in test [9]; 5.16% (active) in [10]; 36.7% in test [11]; 46.2% in [12]. Moreover, the growth in [13] was 35.2%; in test [14], -87.6% (active); in test [15], 62%; in test [16] it was -94.6% (active); in [17], 79.1%; in test [18], 92.7%. Besides, the growth in test [19] is 4.97% (active); in test [20], -3.37% (active).
